Consider 49 compounds from PubChem BioAssay AID1259418 (Broad Institute, 2018).

Among all 3,400 compounds or so, about 840 (25%) were called active. About 11% were inconclusive and are not listed.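 The calls were made as follows: active = fitted half-maximal concentration of signal decrease at or below twice the sample's top tested concentration; inconclusive = flat curve between -70 and -30 percent, or poor fit; inactive = flat within 30 percent, signal rise, or potency above limit.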 Only a sample is shown. Measured potencies and affinities stand elsewhere.

This assay in a line: T. gondii growth inhibition with IFN-gamma, dose response, cell-based, ME49Luc, HeLa, luciferase, 72 h (AID 1259418). As to conditions: T. gondii ME49Luc in IFN-y HeLa, stronger effect = lower value, -100% = high-dose IFN-γ control wells; at 19.5 µM unless noted.
As to `COc1cc(OC)cc(C(=O)N2CCC3(CC2)Nc2ccc(C)c(C)c2-n2cccc23)c1`, the max activity was -13.1% [at 0.35 µM] (inactive).
Turning to `COc1cccc(CC(=O)N2CCC(C(=O)NCCc3csc(-c4ccccc4)n3)CC2)c1`, the max activity is 8.89% [at 10 µM] (inactive).
For the compound `O=C(NCCc1csc(-c2ccccc2)n1)C1CCN(C(=O)Cc2ccc(Cl)cc2)CC1`, the max activity is 8.14% (inactive).
As for `COc1ccc(-c2nc3c([nH]2)c(=O)n(C)c(=O)n3C)cc1OC`, the max activity is 40.8% [at 0.35 µM] (inactive).
As for `Cc1ccc(CCNC(=O)CCC2Nc3c4ccccc4nc(=S)n3C2=O)cc1` (centres undefined), the max activity is 13.4% [at 10 µM] (inactive).
To `COc1cccc(S(=O)(=O)N2CC[C@@H]3[C@H](CO)Nc4ccc(C5=CCCCC5)cc4[C@@H]32)c1` belongs 8.73% [at 10 µM] (inactive); to `CN(C)CC(=O)N1C[C@@H]2N[C@H](C1)C2c1ccc(C2=CCCCC2)cc1` (some centres undefined), 18.8% [at 9 µM] (inactive).
Take `Cc1nc(CCNC(=O)[C@H]2CCCN2S(=O)(=O)c2cccs2)cs1`: the max activity is 7.39% [at 0.16 µM] (inactive).
Next, `O=C(NCCCN1CCC(N2CCCCC2)CC1)c1nnc2ccc(-c3ccccc3)nn12`: 16.2% [at 0.16 µM] (inactive); `Cc1cccc(C(=O)N2CCC3(CC2)Nc2ccc(C)c(C)c2-n2cccc23)c1`: 11.2% [at 0.68 µM] (inactive); `Cc1oc(-c2ccccc2)nc1Cn1nnc(-c2nc(-c3ccc4c(c3)OCO4)no2)c1C`: 8.48% [at 10 µM] (inactive).
Consider `O=S(=O)(Cc1ccccc1)N1CC2CN(Cc3cccc(Cl)c3)CC2C1` (centres undefined), for which the max activity was 9.94% (inactive).
Take `COc1ccc(-c2nc(NCC3CCN(Cc4cccc(C)c4)CC3)c3ccccc3n2)cc1`: the max activity is -18.6% [at 2.6 µM] (inactive).
As to `COc1cccc(CN2CCc3nc(SCc4nc(-c5ccccc5)oc4C)[nH]c(=O)c3C2)c1`, the max activity is 24.2% [at 2.6 µM] (inactive).
To `COc1ccc(-c2nc(NCC3CCN(Cc4cccc(Cl)c4)CC3)c3ccccc3n2)cc1` belongs -31.6% [at 10 µM] (inactive); to `COCCC(=O)c1cc2c(s1)CCN2Cc1cccnc1`, 26.4% (inactive).
On to `COc1cccc(CNC(=O)N2CCc3nc(-c4ccccc4)sc3C2)c1`, for which the max activity is -15% [at 5 µM] (inactive).
On to `Cc1ccccc1S(=O)(=O)N1CCCCN2[C@H](CO)[C@H](c3ccc(C#CCN(C)C)cc3)[C@H]2C1`, for which the max activity was 23.7% (inactive).
As to `Cc1ccccc1S(=O)(=O)N1CCCCN2[C@H](CO)[C@H](c3ccc(C#CCN(C)C)cc3)[C@@H]2C1`, the max activity was -17.9% (inactive).
`Cc1cccc(N2CCN(c3nc(-c4ccc(Cl)cc4)nc4ccccc34)CC2)c1C`: the max activity was 10.6% (inactive).
In the case of `c1cc(-c2nccn2CCn2ccnc2)ccn1`, the max activity was 11.4% (inactive).
As to `COc1cccc(CNc2nc(-c3ccc(Cl)cc3)nc3ccccc23)c1`, the max activity was -22% [at 1.35 µM] (inactive).
Turning to `O=S(=O)(c1cccc(F)c1)N1CC[C@@H]2[C@H]1c1cc(Br)ccc1N[C@@H]2CO`, the max activity was 35.2% [at 10 µM] (inactive).
Next, `OC[C@@H]1Nc2ccc(-c3cccc(F)c3)cc2[C@H]2[C@@H]1CCN2Cc1ccc(F)cc1`: 42.2% [at 10 µM] (inactive); `Cc1ccc(-c2csc(-c3cccn3CC(=O)N3CCC4(CC3)OCCO4)n2)cc1`: 11.8% [at 5 µM] (inactive).
To `Cc1oc(-c2ccccc2)nc1Cn1nnc(-c2nc(-c3ccc(F)c(Cl)c3)no2)c1C` belongs -12.6% [at 1.35 µM] (inactive); to `O=C(COc1ccccc1)N1CCC2(CC1)Nc1cc(F)ccc1-n1cccc12`, 10.6% [at 5 µM] (inactive); to `CCOc1ccc(-c2nc(CN3CCN(C(=O)Nc4ccccc4C(=O)OC)CC3)c(C)o2)cc1`, 6.24% [at 0.16 µM] (inactive).
On to `COc1cc(CCC(=O)N2CCC3(CC2)Nc2ccc(C)c(C)c2-n2cccc23)cc(OC)c1OC`, for which the max activity was -12.8% [at 2.6 µM] (inactive).
To `O=C(c1ccc(F)cc1)N1CCC2(CC1)Nc1ccc(Cl)cc1-n1cccc12` belongs 13.8% [at 0.68 µM] (inactive).
For `O=C(c1ccccc1F)N1CCC2(CC1)Nc1ccc(Cl)cc1-n1cccc12`, the max activity is -6.53% [at 0.35 µM] (inactive).
Consider `COc1ccc(-c2nc(NCCc3ccc(SC)cc3)c3ccccc3n2)cc1`, for which the max activity was -32.9% (inactive).
Next, `CCOC(=O)CSC1=Nc2ccccc2C2=NC(CC(=O)NCc3ccc(F)cc3)C(=O)N12` (centres undefined): 17.3% (inactive); `CS(=O)(=O)N1CC(=O)N2[C@H](CO)[C@H](c3ccc(C#CCC4CCCC4)cc3)[C@@H]2C1`: 13.6% [at 10 µM] (inactive); `CS(=O)(=O)N1CC(=O)N2[C@H](CO)[C@@H](c3ccc(Br)cc3)[C@H]2C1`: 27.1% (inactive).
Consider `CS(=O)(=O)N1CC(=O)N2[C@@H](CO)[C@H](c3ccc(C#Cc4ccc(F)cc4)cc3)[C@@H]2C1`, for which the max activity is 11.8% [at 10 µM] (inactive).
Turning to `CC(C)C#Cc1ccc([C@H]2[C@@H](CO)N3C(=O)CN(S(=O)(=O)c4ccccc4)C[C@H]23)cc1`, the max activity is -8.27% [at 10 µM] (inactive).
To `CS(=O)(=O)N1CC(=O)N2[C@H](CO)[C@@H](c3ccc(C#CCC4CCCC4)cc3)[C@H]2C1` belongs 29.5% [at 11 µM] (inactive); to `CC(C)C#Cc1ccc([C@H]2[C@@H](CO)N3C(=O)CN(S(=O)(=O)c4ccccc4)C[C@@H]23)cc1`, 19.2% [at 10 µM] (inactive); to `Cc1ccc(C)c(CSc2ccc(-c3sc(-c4ccc(F)cc4)nc3C)nn2)c1`, -9.1% [at 5 µM] (inactive).
Next, `COc1ccc(-c2nc(NCc3ccccc3OC)c3ccccc3n2)cc1`: -10.7% [at 0.68 µM] (inactive).
To `O=C(Nc1ccc(-c2nc(-c3cccc(Br)c3)co2)cc1)Nc1cccc(F)c1` belongs -13.2% [at 2.6 µM] (inactive); to `COc1ccc(-n2c(C)cc(CNS(=O)(=O)c3ccc4c(c3)CCC(=O)N4)c2C)cc1`, 35.1% (inactive).
Take `O=C(NCCc1csc(-c2ccccc2)n1)[C@H]1CSCN1S(=O)(=O)c1ccccc1`: the max activity was 14.6% (inactive).
For `CCS(=O)(=O)N1CSC[C@@H]1C(=O)NCCc1csc(-c2ccccc2)n1`, the max activity is 7.03% [at 5 µM] (inactive).
For `Cc1ccccc1S(=O)(=O)N1CSC[C@@H]1C(=O)NCCc1csc(-c2ccccc2)n1`, the max activity was -13% [at 0.16 µM] (inactive).
Regarding `O=C(NCCc1csc(-c2ccccc2)n1)[C@H]1CSCN1S(=O)(=O)c1ccc(F)cc1`, the max activity was 15.5% [at 10 µM] (inactive).
`CCc1ccc(S(=O)(=O)N2CSC[C@@H]2C(=O)NCCc2csc(-c3ccccc3)n2)cc1`: the max activity was -11.2% [at 0.68 µM] (inactive).
With `O=C(NCCc1csc(-c2ccccc2)n1)[C@H]1CSCN1S(=O)(=O)Cc1ccccc1`, the max activity is 17.7% [at 2.6 µM] (inactive).
